These results are taken from ChEMBL document CHEMBL1961873, “Compounds: GSK PKIS; Assays: Nanosyn kinase panel” (2012).

Experiment [1] concerns the target High affinity nerve growth factor receptor (Homo sapiens) (UniProt P04629). The conditions noted are these: at 1 µM.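 Note: each value is the mean percent inhibition of TRKA.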
Experiment [2] addresses BDNF/NT-3 growth factors receptor (Homo sapiens) (UniProt Q16620). The conditions noted are these: at 0.1 µM.
For experiment [3] the target is unchanged. The conditions noted are these: at 1 µM.
In experiment [4] the target is NT-3 growth factor receptor (Homo sapiens) (UniProt Q16288). The conditions noted are these: at 0.1 µM.
NT-3 growth factor receptor (Homo sapiens), sequence (Q16288 32-839 limits assumed): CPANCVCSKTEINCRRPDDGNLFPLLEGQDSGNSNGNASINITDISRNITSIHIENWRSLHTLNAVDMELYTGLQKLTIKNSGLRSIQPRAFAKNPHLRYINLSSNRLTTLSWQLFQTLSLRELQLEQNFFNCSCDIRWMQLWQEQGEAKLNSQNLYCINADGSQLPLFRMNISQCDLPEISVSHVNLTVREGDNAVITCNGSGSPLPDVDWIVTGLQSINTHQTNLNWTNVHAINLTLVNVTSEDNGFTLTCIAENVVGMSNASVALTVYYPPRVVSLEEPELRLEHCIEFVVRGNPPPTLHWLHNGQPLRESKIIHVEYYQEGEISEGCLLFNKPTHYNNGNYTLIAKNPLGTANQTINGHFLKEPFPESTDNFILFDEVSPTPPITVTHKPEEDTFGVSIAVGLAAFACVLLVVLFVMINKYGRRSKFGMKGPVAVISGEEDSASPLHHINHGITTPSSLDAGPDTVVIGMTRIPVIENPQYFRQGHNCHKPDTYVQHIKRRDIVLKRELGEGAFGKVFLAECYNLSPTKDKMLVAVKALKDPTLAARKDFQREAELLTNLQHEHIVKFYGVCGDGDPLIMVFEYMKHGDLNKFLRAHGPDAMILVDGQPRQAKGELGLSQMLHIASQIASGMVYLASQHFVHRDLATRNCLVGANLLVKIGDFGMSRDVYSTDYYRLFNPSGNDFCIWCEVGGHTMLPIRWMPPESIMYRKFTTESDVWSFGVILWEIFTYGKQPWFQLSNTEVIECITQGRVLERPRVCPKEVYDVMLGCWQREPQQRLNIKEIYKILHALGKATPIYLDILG
For experiment [5] the target is unchanged. The conditions noted are these: at 1 µM.
The target of experiment [6] is T1, Tyrosine-protein kinase TXK (Homo sapiens) (UniProt P42681).
T1 sequence (whole entry): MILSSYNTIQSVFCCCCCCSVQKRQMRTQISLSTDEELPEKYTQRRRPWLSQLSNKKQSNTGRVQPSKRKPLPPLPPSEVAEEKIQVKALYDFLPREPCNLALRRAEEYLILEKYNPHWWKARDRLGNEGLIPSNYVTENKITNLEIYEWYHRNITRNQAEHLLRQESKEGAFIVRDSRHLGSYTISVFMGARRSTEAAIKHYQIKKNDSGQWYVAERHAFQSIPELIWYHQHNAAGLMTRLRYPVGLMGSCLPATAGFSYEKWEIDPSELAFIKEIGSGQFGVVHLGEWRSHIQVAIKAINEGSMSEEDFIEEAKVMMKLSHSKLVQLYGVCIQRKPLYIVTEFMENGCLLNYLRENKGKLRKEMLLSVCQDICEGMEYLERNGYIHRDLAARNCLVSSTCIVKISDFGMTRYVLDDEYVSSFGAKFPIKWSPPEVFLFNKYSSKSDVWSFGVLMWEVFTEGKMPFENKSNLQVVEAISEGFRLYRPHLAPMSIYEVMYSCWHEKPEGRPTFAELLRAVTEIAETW
The note with it: at 0.1 µM.

Experiment [7] deals with T1, Tyrosine-protein kinase TXK (Homo sapiens). The note with it: at 1 µM.
The target of experiment [8] is Non-receptor tyrosine-protein kinase TYK2 (Homo sapiens) (UniProt P29597). The conditions noted are these: at 0.1 µM.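 Note: each value is a mean of the inhibition readings.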
Non-receptor tyrosine-protein kinase TYK2 (Homo sapiens), sequence (P29597 whole entry): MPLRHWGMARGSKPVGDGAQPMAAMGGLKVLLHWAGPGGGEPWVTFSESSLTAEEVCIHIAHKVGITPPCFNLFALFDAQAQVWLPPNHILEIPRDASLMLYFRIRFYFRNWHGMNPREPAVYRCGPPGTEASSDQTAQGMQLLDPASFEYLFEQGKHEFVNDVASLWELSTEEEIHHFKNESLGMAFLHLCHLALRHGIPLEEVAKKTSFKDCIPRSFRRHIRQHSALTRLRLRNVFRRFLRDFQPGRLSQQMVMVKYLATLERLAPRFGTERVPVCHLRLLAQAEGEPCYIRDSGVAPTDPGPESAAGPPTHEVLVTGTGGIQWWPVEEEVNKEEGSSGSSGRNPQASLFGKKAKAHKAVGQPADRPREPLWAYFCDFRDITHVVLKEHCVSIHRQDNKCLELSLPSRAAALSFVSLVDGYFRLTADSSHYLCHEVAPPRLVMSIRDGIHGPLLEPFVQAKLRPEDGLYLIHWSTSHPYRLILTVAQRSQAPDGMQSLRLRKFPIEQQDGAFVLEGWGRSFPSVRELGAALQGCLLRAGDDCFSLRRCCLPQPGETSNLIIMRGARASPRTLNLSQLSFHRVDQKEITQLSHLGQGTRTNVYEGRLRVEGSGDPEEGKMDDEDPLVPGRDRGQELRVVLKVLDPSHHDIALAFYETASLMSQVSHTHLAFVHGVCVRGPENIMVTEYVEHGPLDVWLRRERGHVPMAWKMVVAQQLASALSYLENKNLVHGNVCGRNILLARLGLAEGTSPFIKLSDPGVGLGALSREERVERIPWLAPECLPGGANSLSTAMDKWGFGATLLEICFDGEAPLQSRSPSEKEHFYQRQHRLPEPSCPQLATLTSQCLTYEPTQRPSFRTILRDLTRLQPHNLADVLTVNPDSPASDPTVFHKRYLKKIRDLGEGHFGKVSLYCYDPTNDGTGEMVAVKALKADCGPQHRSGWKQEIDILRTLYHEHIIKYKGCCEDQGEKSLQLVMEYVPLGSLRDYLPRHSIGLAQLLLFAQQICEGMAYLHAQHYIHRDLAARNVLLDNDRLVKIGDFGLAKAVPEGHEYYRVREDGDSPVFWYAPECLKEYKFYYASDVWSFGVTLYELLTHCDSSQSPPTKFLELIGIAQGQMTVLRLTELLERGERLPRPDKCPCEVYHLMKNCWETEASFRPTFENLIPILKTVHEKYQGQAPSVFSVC
Experiment [9] has as its target T2, Dual specificity protein kinase TTK (Homo sapiens) (UniProt P33981).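 Note: reported figures are mean TTK inhibition at 1 µM.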
T2 sequence (whole entry): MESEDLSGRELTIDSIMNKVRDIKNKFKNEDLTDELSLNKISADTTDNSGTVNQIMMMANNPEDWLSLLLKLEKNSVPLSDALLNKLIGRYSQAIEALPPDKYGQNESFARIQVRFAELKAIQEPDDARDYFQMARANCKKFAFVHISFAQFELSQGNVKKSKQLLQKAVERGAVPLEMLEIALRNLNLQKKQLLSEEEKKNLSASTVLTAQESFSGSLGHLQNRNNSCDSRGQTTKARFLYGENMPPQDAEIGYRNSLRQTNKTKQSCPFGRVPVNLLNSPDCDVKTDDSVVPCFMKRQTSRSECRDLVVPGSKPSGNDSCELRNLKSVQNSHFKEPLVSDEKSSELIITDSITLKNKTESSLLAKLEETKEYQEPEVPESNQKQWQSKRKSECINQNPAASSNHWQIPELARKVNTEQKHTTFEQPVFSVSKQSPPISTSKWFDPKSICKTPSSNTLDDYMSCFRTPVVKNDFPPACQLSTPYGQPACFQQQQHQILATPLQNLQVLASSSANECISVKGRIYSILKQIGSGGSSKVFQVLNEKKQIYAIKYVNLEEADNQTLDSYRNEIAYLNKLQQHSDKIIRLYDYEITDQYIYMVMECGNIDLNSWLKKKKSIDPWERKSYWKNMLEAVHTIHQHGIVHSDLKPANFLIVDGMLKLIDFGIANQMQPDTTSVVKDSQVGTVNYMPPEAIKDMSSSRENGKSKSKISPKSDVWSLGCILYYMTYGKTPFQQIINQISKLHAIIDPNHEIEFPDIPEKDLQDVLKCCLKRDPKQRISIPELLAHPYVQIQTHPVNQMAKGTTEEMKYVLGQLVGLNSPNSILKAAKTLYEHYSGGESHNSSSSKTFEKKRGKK
The conditions noted are these: at 1 µM.

The target in experiment [10] is T3, Aurora kinase A (Homo sapiens) (UniProt O14965).
T3 sequence (whole entry): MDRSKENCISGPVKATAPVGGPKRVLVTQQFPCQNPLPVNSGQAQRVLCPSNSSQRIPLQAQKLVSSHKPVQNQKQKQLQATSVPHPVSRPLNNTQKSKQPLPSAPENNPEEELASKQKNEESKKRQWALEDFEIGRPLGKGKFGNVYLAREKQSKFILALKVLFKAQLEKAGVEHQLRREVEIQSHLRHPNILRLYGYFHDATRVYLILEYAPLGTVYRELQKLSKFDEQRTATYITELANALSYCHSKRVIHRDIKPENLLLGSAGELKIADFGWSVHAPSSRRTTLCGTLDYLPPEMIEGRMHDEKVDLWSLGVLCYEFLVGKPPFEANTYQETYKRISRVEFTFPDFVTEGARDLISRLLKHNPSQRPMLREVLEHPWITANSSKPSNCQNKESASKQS
The conditions noted are these: at 0.1 µM.

The target in experiment [11] is T3, Aurora kinase A (Homo sapiens). The conditions noted are these: at 1 µM.
The target in experiment [12] is Aurora kinase B (Homo sapiens) (UniProt Q96GD4). The conditions noted are these: at 0.1 µM.
Aurora kinase B (Homo sapiens), sequence (Q96GD4 whole entry): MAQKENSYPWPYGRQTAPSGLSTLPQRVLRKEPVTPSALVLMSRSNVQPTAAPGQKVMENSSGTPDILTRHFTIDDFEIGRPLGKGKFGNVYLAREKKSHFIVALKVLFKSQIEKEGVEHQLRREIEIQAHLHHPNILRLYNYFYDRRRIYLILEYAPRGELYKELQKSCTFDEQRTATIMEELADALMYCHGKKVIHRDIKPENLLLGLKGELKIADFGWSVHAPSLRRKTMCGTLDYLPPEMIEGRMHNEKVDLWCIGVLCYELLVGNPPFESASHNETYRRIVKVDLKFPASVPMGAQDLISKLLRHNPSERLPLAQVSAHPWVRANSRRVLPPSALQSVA
Experiment [13] has the same target. The note with it: at 1 µM.
Experiment [14] has as its target T4, Aurora kinase C (Homo sapiens) (UniProt Q9UQB9).
T4 sequence (whole entry): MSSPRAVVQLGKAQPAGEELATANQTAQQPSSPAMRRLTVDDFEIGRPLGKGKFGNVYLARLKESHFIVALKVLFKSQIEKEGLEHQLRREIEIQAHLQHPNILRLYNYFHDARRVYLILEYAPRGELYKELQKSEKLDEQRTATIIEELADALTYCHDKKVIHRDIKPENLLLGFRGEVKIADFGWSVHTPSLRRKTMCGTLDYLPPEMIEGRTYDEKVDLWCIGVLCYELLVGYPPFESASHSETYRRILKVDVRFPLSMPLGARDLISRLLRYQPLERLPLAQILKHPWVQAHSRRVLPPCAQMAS
The note with it: at 0.1 µM.

In experiment [15] the target is T4, Aurora kinase C (Homo sapiens). The conditions noted are these: at 1 µM.
The target of experiment [16] is Serine/threonine-protein kinase 10 (Homo sapiens) (UniProt O94804). The conditions noted are these: at 0.1 µM.
Serine/threonine-protein kinase 10 (Homo sapiens), sequence (O94804 whole entry, looked up): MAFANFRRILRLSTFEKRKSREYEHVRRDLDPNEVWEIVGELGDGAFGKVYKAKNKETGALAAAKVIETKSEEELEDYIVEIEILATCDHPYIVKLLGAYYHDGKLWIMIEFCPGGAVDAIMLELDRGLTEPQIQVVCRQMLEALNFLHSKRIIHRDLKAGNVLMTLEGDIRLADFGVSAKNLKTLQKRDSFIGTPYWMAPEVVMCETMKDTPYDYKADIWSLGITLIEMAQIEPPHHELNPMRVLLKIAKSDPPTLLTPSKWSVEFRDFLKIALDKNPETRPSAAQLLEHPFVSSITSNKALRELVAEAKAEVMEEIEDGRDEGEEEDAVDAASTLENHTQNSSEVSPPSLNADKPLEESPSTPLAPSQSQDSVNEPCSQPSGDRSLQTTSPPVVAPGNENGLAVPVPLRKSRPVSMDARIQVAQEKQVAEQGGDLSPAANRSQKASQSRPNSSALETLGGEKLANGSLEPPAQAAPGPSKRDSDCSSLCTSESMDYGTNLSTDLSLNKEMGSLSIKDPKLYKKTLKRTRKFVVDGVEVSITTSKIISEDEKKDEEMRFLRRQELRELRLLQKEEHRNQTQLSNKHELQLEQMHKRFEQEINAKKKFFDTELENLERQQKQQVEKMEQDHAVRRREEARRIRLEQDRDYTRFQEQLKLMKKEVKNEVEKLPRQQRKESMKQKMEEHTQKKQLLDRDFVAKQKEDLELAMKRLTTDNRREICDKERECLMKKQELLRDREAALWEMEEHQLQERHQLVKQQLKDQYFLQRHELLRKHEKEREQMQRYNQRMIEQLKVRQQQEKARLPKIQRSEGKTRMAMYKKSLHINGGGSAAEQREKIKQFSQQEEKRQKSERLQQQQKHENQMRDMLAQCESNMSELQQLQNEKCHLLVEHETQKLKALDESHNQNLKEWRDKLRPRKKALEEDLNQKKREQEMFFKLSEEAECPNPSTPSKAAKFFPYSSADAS
The target is the same in experiment [17]. The note with it: at 1 µM.
Experiment [18] addresses T5, Mitogen-activated protein kinase kinase kinase kinase 2 (Homo sapiens) (UniProt Q12851).
T5 sequence (whole entry): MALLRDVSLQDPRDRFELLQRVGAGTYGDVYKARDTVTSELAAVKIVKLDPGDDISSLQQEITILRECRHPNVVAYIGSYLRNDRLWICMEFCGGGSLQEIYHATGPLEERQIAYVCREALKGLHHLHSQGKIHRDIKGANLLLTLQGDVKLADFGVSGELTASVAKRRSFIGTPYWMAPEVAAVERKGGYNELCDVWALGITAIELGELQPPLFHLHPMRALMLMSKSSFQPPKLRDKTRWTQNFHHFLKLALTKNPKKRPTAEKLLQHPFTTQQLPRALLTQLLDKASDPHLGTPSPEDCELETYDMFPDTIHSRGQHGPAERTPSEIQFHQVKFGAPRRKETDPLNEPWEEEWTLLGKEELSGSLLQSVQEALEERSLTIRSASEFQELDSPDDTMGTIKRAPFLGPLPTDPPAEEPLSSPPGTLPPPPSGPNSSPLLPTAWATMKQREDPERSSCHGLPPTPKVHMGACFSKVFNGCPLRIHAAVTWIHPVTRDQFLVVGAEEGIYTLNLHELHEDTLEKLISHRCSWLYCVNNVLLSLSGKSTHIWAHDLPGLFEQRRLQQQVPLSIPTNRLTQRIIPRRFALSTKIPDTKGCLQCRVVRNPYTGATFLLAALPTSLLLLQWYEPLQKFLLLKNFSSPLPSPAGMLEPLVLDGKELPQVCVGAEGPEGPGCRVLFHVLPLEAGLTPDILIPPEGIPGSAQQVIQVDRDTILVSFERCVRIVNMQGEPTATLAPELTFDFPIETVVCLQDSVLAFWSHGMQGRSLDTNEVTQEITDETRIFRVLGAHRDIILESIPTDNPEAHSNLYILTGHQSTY
The note with it: at 0.1 µM.

Experiment [19] deals with T5, Mitogen-activated protein kinase kinase kinase kinase 2 (Homo sapiens). The conditions noted are these: at 1 µM.
The target in experiment [20] is Mitogen-activated protein kinase kinase kinase kinase 4 (Homo sapiens) (UniProt O95819). The note with it: at 0.1 µM.

Usually inhibition stands for the change of the read-out against control, counted positive when it falls.

Structures are written as SMILES.

High affinity nerve growth factor receptor (Homo sapiens), sequence (P04629 33-796 limits assumed): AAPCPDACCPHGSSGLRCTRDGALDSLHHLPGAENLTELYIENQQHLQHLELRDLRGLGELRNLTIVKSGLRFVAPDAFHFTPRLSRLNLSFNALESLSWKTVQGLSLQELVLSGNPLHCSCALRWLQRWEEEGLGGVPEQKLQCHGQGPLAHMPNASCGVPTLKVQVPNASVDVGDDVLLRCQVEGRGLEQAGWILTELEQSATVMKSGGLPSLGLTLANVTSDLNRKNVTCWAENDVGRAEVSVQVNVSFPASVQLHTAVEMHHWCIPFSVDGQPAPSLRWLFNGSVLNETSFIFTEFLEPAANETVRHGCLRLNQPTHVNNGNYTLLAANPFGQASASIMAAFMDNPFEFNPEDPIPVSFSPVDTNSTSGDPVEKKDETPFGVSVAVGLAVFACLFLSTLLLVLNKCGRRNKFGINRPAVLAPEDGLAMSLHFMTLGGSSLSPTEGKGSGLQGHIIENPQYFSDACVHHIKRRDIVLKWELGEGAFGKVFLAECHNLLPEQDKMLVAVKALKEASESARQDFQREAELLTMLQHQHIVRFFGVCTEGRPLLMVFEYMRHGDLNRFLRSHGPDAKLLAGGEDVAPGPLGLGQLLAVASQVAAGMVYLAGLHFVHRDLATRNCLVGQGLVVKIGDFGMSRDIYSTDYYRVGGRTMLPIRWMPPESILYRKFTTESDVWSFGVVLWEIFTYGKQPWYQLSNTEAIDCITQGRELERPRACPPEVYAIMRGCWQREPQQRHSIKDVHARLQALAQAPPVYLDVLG
BDNF/NT-3 growth factors receptor (Homo sapiens), sequence (Q16620 32-822 limits assumed): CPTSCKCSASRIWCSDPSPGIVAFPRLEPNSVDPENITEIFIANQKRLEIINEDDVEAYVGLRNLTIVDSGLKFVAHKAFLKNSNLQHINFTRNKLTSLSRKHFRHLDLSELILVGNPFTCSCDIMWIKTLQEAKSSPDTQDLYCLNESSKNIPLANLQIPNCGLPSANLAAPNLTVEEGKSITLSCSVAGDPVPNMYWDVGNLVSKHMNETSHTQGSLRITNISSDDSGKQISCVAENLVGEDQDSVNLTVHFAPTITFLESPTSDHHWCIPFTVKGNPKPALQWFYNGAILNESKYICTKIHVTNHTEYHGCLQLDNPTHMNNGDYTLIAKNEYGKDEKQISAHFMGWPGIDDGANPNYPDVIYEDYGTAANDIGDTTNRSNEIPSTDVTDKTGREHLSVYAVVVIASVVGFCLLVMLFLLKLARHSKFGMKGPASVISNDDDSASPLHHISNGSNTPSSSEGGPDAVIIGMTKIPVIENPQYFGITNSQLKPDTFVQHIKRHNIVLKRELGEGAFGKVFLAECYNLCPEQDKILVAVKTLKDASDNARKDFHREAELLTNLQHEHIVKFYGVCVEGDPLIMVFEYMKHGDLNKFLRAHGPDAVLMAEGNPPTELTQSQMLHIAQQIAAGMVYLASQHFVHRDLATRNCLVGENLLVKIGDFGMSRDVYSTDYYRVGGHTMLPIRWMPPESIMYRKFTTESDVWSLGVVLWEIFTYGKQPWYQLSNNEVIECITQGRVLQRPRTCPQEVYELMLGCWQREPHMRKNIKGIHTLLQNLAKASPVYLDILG

With `CCS(=O)(=O)c1ccc(OC)c(Nc2ncc(-c3cccc(OC)c3)o2)c1`, the inhibition in experiment [1] is 30.9%; in [2], 7.72%; in [3], 43.5%; in [4], 11.7%; in experiment [5], 49.3%; in [6], 14.5%. The inhibition in experiment [7] was 53.4%; in [8], -5.06%; in experiment [9], 7.02%; in experiment [10] it was 4.52%; in [11] it was 34.5%; in experiment [12] it was 2.15%. For the same molecule, the inhibition in experiment [13] amounted to 5.4%; in experiment [14], 1.61%; in experiment [15], 14.6%; in experiment [16], 4.31%; in experiment [17], 8.64%; in experiment [18] it was 1.39%. Further, the inhibition was 6.14% in experiment [19] and 4.46% in [20].

For `COc1cccc(-n2nc(C)c3c(N/N=C(\C)c4ccncc4)ncnc32)c1`, the inhibition in experiment [1] was 2.57%; in experiment [2], -1.2%; in experiment [3] it was 0.69%; in experiment [4], -2.28%; in experiment [5], -0.38%; in [6] it was 3.18%. The inhibition in [7] stood at 2.67%; in experiment [8] it was 0.67%; in experiment [9], 2.24%; in experiment [10], 1.27%; in experiment [11] it was 0.79%; in experiment [12], 2.73%. Also, the inhibition was 3.95% in experiment [13]; 0.6% in experiment [14]; 4.15% in experiment [15]; 0.54% in experiment [16]; 3.61% in experiment [17]; -0.39% in experiment [18]. Further, the values for the inhibition in experiment [19] and in experiment [20] were 0.32% and 1.37%, respectively.

For the molecule `CCCN1CCCC(c2ccc(Nc3nc(Nc4cc(F)ccc4C(N)=O)c4cc[nH]c4n3)c(OC)c2)C1` (centres undefined), the inhibition in [1] amounted to 5.65%; in experiment [2], 4.46%; in experiment [3], 6.11%; in experiment [4] it was 3.36%; in experiment [5], 5.51%; in [6], 3.48%. For the same molecule, the inhibition in experiment [7] was 6.47%; in [8] it was -2.19%; in [9], 79.6%; in [10], 1.81%; in [11], 7.44%; in experiment [12], -0.78%. Moreover, the inhibition in experiment [13] was 3.45%; in experiment [14], -0.09%; in experiment [15], 5.81%; in experiment [16], 7.27%; in experiment [17] it was 24.8%; in [18], 9.87%. Moreover, the results for the inhibition in experiment [19] and in experiment [20] were 48.9% and 38.3%, respectively.

Regarding `NS(=O)(=O)c1cccc(Nc2cc(-c3ccc(F)cc3)n[nH]2)c1`, the inhibition in experiment [1] is 19.2%; in experiment [2], 4.73%; in experiment [3], 26.1%; in experiment [4] it was 6.62%; in experiment [5] it was 27.9%; in experiment [6], 3.74%. The inhibition in [7] is 3.31%; in [8], -3.9%; in experiment [10], 1.29%; in experiment [11], 8.81%; in experiment [12], 3.89%; in experiment [13], 3.74%. Further, the inhibition in [14] came to 0.7%; in experiment [15] it was 0.46%; in [16] it was 4.31%; in experiment [17] it was 16.5%; in experiment [18], 1.41%; in experiment [19] it was 4.93%. For the same molecule, in [20], the inhibition was 16.9%.

As for `Nc1nccc(-c2c(-c3ccc(F)cc3)ncn2CCCN2CCOCC2)n1`, the inhibition in [1] turned out to be 2.15%; in experiment [2], 1.18%; in experiment [3], 6.6%; in experiment [4] it was 0.23%; in experiment [5], 4.59%; in experiment [6], 3%. In addition, the inhibition in experiment [7] is 3.47%; in experiment [8] it was -3.95%; in [9], 6.61%; in experiment [10], 3.86%; in experiment [11], 8.99%; in [12], 2.68%. For the same molecule, the inhibition in experiment [13] was 4.99%; in experiment [14], 0.25%; in [15] it was -2.92%; in experiment [16], 3.38%; in experiment [17] it was 7.74%; in [18] it was 2.02%. In addition, the inhibition in experiment [19] is -0.39%; in [20], 3.81%.
